# This is a sample that favours compounds with a hit; in the whole collection about 3.4% have one here.
# ADAM10 inh – inhibitors of human ADAM10; recombinant ADAM10, EDANS/DABCYL FRET peptide cleavage, 3 h; 0.62% of 370,000 active; inhibition, % at 7 µM; O14672;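 active = inhibition above a per-campaign cutoff equal to the mean of compounds falling between control-based bounds plus 3 SD, cut at about 20% in these data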;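 note: 0% = DMSO wells while the 100% control is not disclosed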
# Target sequence (O14672 214-748 limits assumed): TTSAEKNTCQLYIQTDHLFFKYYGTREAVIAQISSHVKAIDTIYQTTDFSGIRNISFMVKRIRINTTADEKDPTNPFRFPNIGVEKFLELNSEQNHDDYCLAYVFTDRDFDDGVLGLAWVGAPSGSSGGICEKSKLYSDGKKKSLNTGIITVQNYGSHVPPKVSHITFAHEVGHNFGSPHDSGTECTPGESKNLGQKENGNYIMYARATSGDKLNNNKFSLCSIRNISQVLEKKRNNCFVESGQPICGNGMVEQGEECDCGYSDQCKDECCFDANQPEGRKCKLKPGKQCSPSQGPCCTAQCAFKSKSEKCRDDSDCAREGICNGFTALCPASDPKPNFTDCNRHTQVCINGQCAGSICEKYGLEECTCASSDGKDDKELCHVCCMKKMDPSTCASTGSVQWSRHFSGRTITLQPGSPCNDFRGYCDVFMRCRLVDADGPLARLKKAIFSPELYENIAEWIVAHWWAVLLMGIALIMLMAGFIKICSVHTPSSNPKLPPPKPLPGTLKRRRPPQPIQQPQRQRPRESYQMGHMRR
# ADAM17 inh – inhibitors of human ADAM17; recombinant ADAM17, EDANS/DABCYL FRET peptide cleavage; inhibition, % at 6.95 µM; 0.83% of 370,000 active;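 active = inhibition above the mean of compounds lying between control limits plus 3 SD, set per campaign, cut at about 8.5% in these data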;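 note: 0% = DMSO-only wells as the low control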
# PLCb3 inh – blocks human PLC-beta3 enzyme activity. Q01970. Purified PLC-beta3, fluorogenic substrate, fluorescence. inhibition, % at 12.2 µM. 0.18% of 370,000 active; in the data active = inhibition above about 11%;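 note: 0% = median of compound wells on plate and 100% = full blocker control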
# proKLK7 act – proKLK7 (human) activation, primary screen; AID 652039; P49862; 0.9% of 370,000 active; purified proKLK7, EDANS-DABCYL substrate fluorescence; 100% is mature enzyme control, 0% vehicle; activation, % at 7 µM;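 active = activation above the mean of all tested compounds plus 3 SD, computed per campaign excluding outliers beyond control limits, cut at about 13% in these data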
# PLC-gamma1 inh – inhibitors of human phospholipase C gamma1; inhibition, % at 12.2 µM; P19174; purified PLC-gamma1, fluorogenic substrate, fluorescence; 0.84% of 370,000 active; in the data active = inhibition above about 9.5%
# HGIII-sPLA2 inh – Inhibits HGIII-sPLA2 liposome hydrolysis, primary screen; Q9NZ20; QFRET BODIPY PC-A2 liposome hydrolysis, fluorescence; inhibition, % at 12.2 µM; 0.56% of 370,000 active;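 active = inhibition above mean plus 3 SD of compounds lying within the high and low control bounds, cut at about 19% in these data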;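 note: 0% = median of test compound wells and 100% = no enzyme DMSO wells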
# ADAM10 counter – counter-screen for ADAM17 exosite inhibitors: inhibitors of human ADAM10; shares compounds with ADAM17 inh; recombinant ADAM10, EDANS/DABCYL FRET peptide cleavage, 3 h; inhibition, % at 6.95 µM; 47% of 2,900 active; AID 743256;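 active = mean inhibition over the triplicate runs exceeds the activity threshold set in the earlier primary screen, cut at about 20% in these data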;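 note: 0% = DMSO wells and 100% = marimastat wells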
# ADAM17 confirm – human ADAM17 inhibition, confirmation; shares compounds with ADAM17 inh; recombinant ADAM17, EDANS/DABCYL QFRET peptide cleavage; inhibition, % at 6.95 µM; 65% of 2,900 active; AID 743257;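 active = mean inhibition across replicates above the hit cutoff set in the primary screen, cut at about 8.5% in these data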;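 note: 0% = DMSO wells and 100% = marimastat wells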
# An asterisk follows results filed as active; i = inactive; / = not tested or not shown.
SMILES,ADAM10 inh,ADAM17 inh,PLCb3 inh,proKLK7 act,PLC-gamma1 inh,HGIII-sPLA2 inh,ADAM10 counter,ADAM17 confirm
O=C(CSc1ccc(-c2ccco2)nn1)c1ccc(F)cc1,19,9.4*,-1,0,-1,-23,7,6
COc1ccccc1NS(=O)(=O)c1ccc(Cl)c(NC(=S)NC(=O)C2CCCC2)c1,13,9.9*,-1,0,0,-28,38*,17*
Cc1cc(=O)oc2c3c(cc(OCC(=O)NCc4ccccc4)c12)OC(C)(C)CC3,i,-340,-387,-14,-285,0,/,/
CC(C)COc1ccc(CSCCNC(=S)Nc2ccccc2)cc1,17,9.1*,-2,0,-3,-23,29*,13*
O=C(/C=C/c1cccc([N+](=O)[O-])c1)NCCSCc1cccc(Cl)c1,19,13*,2,0,7,-13,22*,12*
Cc1ccc(CNC(=O)C(=O)NCC2OCCN2S(=O)(=O)c2ccc(C)cc2)cc1 (stereo unspecified),-6,11*,1,0,1,-7,-7,1
O[C@@H]1COC(Nc2ccc(N=Nc3ccccc3)cc2)C[C@@H]1O (stereo partly specified),2,0,-6,0,5,13,/,/
CN(C)S(=O)(=O)Oc1cccc(C(=O)Nc2ccc(Cl)c(Cl)c2)c1,1,9.2*,-1,0,1,-49,35*,20*
CSCCC(NC(=O)c1ccccc1Cl)C(=O)NC1CCN(Cc2ccccc2)CC1 (stereo unspecified),8,-2,0,0,5,3,/,/
CCOc1cc(/C=N/Nc2nnc(C)n2N)ccc1OC(C)=O,5,1,0,1,8,2,/,/
c1ccc(N(c2ccccc2)c2nc(-n3ccnc3)nc(-n3ccnc3)n2)cc1,-8,-4,-1,0,0,0,/,/
C[C@@H]1CN[C@H](CCO)/C1=C\c1ccccc1,-11,-3,3,0,-1,0,/,/
Cc1ccccc1NC(=O)c1[nH]cnc1C(=O)NN,7,13*,-5,-1,9,10,-2,0
CN(C)S(=O)(=O)c1cccc(NC(=O)c2cccc(S(=O)(=O)N3CCc4ccccc43)c2)c1,12,9.5*,-1,-1,4,-22,41*,22*
COc1cccc(N2CC(O)Cn3c2nc2c3c(=O)[nH]c(=O)n2C)c1 (stereo unspecified),-5,-6,-8,0,-2,4,/,/
CCCCSc1nc(C)cc(SCC(=O)N/N=C/c2cccc(OC)c2O)n1,11,14*,-32,-2,-18,-4,2,8
COc1ccc(F)cc1-c1cc(C(=O)NCc2cc(C(F)(F)F)cc(C(F)(F)F)c2)[nH]n1,6,12*,5,1,8,6,-1,3
O=S1(=O)CCOC[C@H](Cc2ccccc2)N1Cc1cccc(C(F)(F)F)c1,0,11*,4,-1,3,7,10,5
CN(C)S(=O)(=O)c1ccc(S(=O)(=O)Nc2ccc3c(c2)oc2ccccc23)cc1,19,9.2*,-3,0,3,-76,34*,17*
CN(C)S(=O)(=O)c1cccc(NC(=O)c2ccc(COc3ccccc3)cc2)c1,18,9.6*,8,0,8,-18,24*,14*
O=C1CCN(S(=O)(=O)c2ccccc2)CCN1CCOCc1cccc(F)c1,11,10*,6,0,7,-1,-3,3
O=C(COC(=O)C1=COCCO1)Nc1cc(C(F)(F)F)ccc1Cl,2,-3,-3,0,1,-8,/,/
C=CC[C@@H](CC(=O)N[C@@H](CO)Cc1ccccc1)C(=O)N[C@H](COC(=O)[C@@H](CC=C)CC(=O)OC(C)(C)C)Cc1ccccc1,-15,-3,-1,0,2,0,/,/
COc1ccc(S(=O)(=O)NN(C)c2ncc(C(F)(F)F)cc2Cl)cc1,-8,9.4*,-1,-1,0,9,7,6
O=C(O)C[C@H]1c2cc(F)ccc2S(=O)(=O)N1C1CCCCC1,-7,-3,1,0,4,5,/,/
SMILES,ADAM10 inh,ADAM17 inh,PLCb3 inh,proKLK7 act,PLC-gamma1 inh,HGIII-sPLA2 inh,ADAM10 counter,ADAM17 confirm
CCCCNc1nc2ccccc2nc1Cl,-25,-4,-2,-1,-3,-2,/,/
CN1CC(=O)N/C1=N\C(=O)Nc1ccc(O)cc1,-2,-1,-9,0,-1,-5,/,/
COc1ccc(C(=O)NC(=S)NCc2cccnc2)cc1Cl,5,-4,-6,0,0,5,/,/
O=C(Nc1ccc(O)c(-c2nc3ccccc3s2)c1)c1cccs1,1,1,-115,0,-102,12,/,/
CC(c1nnnn1C1CCCCC1)N(Cc1ccccc1)Cc1cccnc1 (stereo unspecified),18,9.4*,6,0,6,-17,4,2
O=C1CN(C(=S)NC(=O)c2ccccc2[N+](=O)[O-])CCN1,-9,0,-5,0,3,7,/,/
CSc1nc2ccc(NS(=O)(=O)c3cccc(Cl)c3Cl)cc2s1,20,9.7*,2,1,6,-56,14,10*
COc1ccccc1CC(=O)Nc1ccon1,-4,-2,-8,0,-2,1,/,/
CCOc1ccc(NC(=O)C2CC(=O)N(C)C(=Nc3ccc4c(c3)OCO4)S2)cc1 (stereo unspecified),-7,-2,3,0,0,-6,/,/
CC(C)(C)N(Cc1ccccc1)C(=O)COC(=O)c1ccc2ccccc2n1,4,-2,1,1,0,-7,/,/
Cc1ccc(C(=O)NNC(=O)C2CCN(S(=O)(=O)c3ccc(C)cc3)CC2)cc1,7,6,-3,0,3,-9,/,/
COc1ccc(S(=O)(=O)N2CCCOC2CNC(=O)C(=O)NCCO)cc1 (stereo unspecified),5,10.0*,5,0,5,8,7,9.4*

# Screening results (PubChem BioAssay)
